{"source": "PubChem BioAssay (NCATS)", "tested_on": "HIV-1 nucleocapsid protein NCp7 (binding to TG oligonucleotide)", "test": "HIV Nucleocapsid (AID 346);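 note: potency is for inhibitors that block NC binding and lower polarization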", "details": "HIV-1 NC / fluorescein-TGTGTGTG probe, fluorescence polarization", "method_in_brief": "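NCp7 100 nM + fluorescein TG4xF 10 nM; Hepes pH 7.5/250mM NaCl/1uM ZnCl2/0.004% PEG 20000; 1 hr RT; FP, 45 s exposure; oligo-only wells as negative control.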", "note": "A number with no mark means an inactive call. The rule behind the calls is not given here. Potency is the fitted concentration of half-maximal effect."}
{"smiles": "c1ccc2c(N3CCOCC3)nc(-c3ccoc3)nc2c1", "values": [{"measurement": "Potency", "value": "> 20", "unit": "µM"}]}
